The text below walks through data of paper PMC11062922 (Nature Chemical Biology, 2023).

The term IC50 denotes the point on the concentration scale where inhibition reaches its midpoint. A high value points to weaker potency in that assay. Broadly, the EC50 is the concentration that produces a half-maximal response.

Read-outs that look alike come from different tables or passages of the source.

In one test the test system is ILK. Also noted: species or system human, MV4-11 + K-562 + COLO205 + SK-N-BE2 + OVCAR-8. To be noted: read-out: apparent Kd; compound concentrations: 100 nM and 1000 nM (sheet 'Samples'), CATDS: 0.188303369583949; n = 1.
Another test has as its system CDK1_CycB1. To be noted: Highest Assay Concentration (M): 9.9999999999999995E-7.
A further test has as its system CK2alpha1. To be noted: Highest Assay Concentration (M): 9.9999999999999995E-7.
The subject of another test is CK2alpha2. To be noted: Highest Assay Concentration (M): 9.9999999999999995E-7.
The subject of a further test is CLK2. Details: species or system human, MV4-11 + K-562 + COLO205 + SK-N-BE2 + OVCAR-8. To be noted: read-out: apparent Kd, n = 1.
Another test relates to GSK3A. Details: species or system human, MV4-11 + K-562 + COLO205 + SK-N-BE2 + OVCAR-8. The conditions noted are these: compound concentrations:0.3nM, 1nM, 3nM, 10nM, 30nM, 100nM, 300nM, by the legend:Standard error of the EC50 estimation as provided by the drc package.; for Kd: read-out: apparent Kd.
Another test has as its system GSK3B. Details: species or system human, MV4-11 + K-562 + COLO205 + SK-N-BE2 + OVCAR-8. To be noted: compound concentrations:0.3nM, 1nM, 3nM, 10nM, 30nM, 100nM, 300nM, by the legend:Standard error of the EC50 estimation as provided by the drc package.; for Kd: read-out: apparent Kd.
A further test concerns LATS1. Also noted: species or system human, MV4-11 + K-562 + COLO205 + SK-N-BE2 + OVCAR-8. The conditions noted are these: compound concentrations:0.3nM, 1nM, 3nM, 10nM, 30nM, 100nM, 300nM, by the legend:Standard error of the EC50 estimation as provided by the drc package.; for Kd: read-out: apparent Kd.
In another test the test system is PKN1. Details: species or system human, MV4-11 + K-562 + COLO205 + SK-N-BE2 + OVCAR-8. To be noted: compound concentrations:0.3nM, 1nM, 3nM, 10nM, 30nM, 100nM, 300nM, by the legend:Standard error of the EC50 estimation as provided by the drc package.; for Kd: read-out: apparent Kd.
A further test concerns PRKX. Details: species or system human, MV4-11 + K-562 + COLO205 + SK-N-BE2 + OVCAR-8. To be noted: compound concentrations:0.3nM, 1nM, 3nM, 10nM, 30nM, 100nM, 300nM, by the legend:Standard error of the EC50 estimation as provided by the drc package.; for Kd: read-out: apparent Kd.
For the next test, the system named is DDR2. Details: species or system human, MV4-11 + K-562 + COLO205 + SK-N-BE2 + OVCAR-8. The conditions noted are these: read-out: apparent Kd, compound concentrations: 100 nM and 1000 nM (sheet 'Samples'), n = 1.
Another test relates to SIK3. Details: species or system human, MV4-11 + K-562 + COLO205 + SK-N-BE2 + OVCAR-8. The conditions noted are these: read-out: apparent Kd, compound concentrations: 100 nM and 1000 nM (sheet 'Samples'), n = 1.
The subject of the next test is CAMK2D. Also noted: species or system human, MV4-11 + K-562 + COLO205 + SK-N-BE2 + OVCAR-8. The conditions noted are these: read-out: apparent Kd; compound concentrations: 100 nM and 1000 nM (sheet 'Samples'), CATDS: 7.0756718203265796E-3; n = 1.
The next test concerns CSNK1G3. Also noted: species or system human, MV4-11 + K-562 + COLO205 + SK-N-BE2 + OVCAR-8. To be noted: read-out: apparent Kd; compound concentrations: 100 nM and 1000 nM (sheet 'Samples'), CATDS: 4.4654853896455996E-3; n = 1.
For the next test, the system named is DCTPP1. Also noted: species or system human, MV4-11 + K-562 + COLO205 + SK-N-BE2 + OVCAR-8. To be noted: read-out: apparent Kd; compound concentrations: 100 nM and 1000 nM (sheet 'Samples'), CATDS: 4.22997641527893E-3; n = 1.
The next test relates to MAPK1. Also noted: species or system human, MV4-11 + K-562 + COLO205 + SK-N-BE2 + OVCAR-8. The conditions noted are these: read-out: apparent Kd; compound concentrations: 100 nM and 1000 nM (sheet 'Samples'), CATDS: 4.58474987436945E-3; n = 1.
In the next test the test system is PI4KA. Also noted: species or system human, MV4-11 + K-562 + COLO205 + SK-N-BE2 + OVCAR-8. To be noted: read-out: apparent Kd; compound concentrations: 100 nM and 1000 nM (sheet 'Samples'), CATDS: 7.2985744477334297E-3; n = 1.
For another test, the system named is RPS6KA5. Details: species or system human, MV4-11 + K-562 + COLO205 + SK-N-BE2 + OVCAR-8. To be noted: read-out: apparent Kd; compound concentrations: 100 nM and 1000 nM (sheet 'Samples'), CATDS: 4.7822949231481997E-3; n = 1.
A further test deals with STRADA. Also noted: species or system human, MV4-11 + K-562 + COLO205 + SK-N-BE2 + OVCAR-8. To be noted: read-out: apparent Kd, n = 1.
The mark [1] stands for this setting: compound concentrations:100 nM and 1000 nM (sheet 'Samples').
The mark [2] stands for this setting: 1000nM,R2:0.98330827393916598,slope:1.45562792091779,EC50 Standard Error.
Setting [3] is: 1000nM,R2:0.96555674920545798,slope:0.96794765422259599,EC50 Standard Error.
Where [4] appears, read: 1000nM,R2:0.97889671835051595,slope:1.6751561590983699,EC50 Standard Error.
[5] abbreviates: 1000nM,R2:0.97867991540409105,slope:0.79419686113227705,EC50 Standard Error.
Setting [6] is: 1000nM,R2:0.94127289372754697,slope:1.4629649923763099,EC50 Standard Error.
[7] abbreviates: 1000nM,R2:0.98891896520214295,slope:0.86644868747919301,EC50 Standard Error.
Where [8] appears, read: 1000nM,R2:0.97796062612419798,slope:0.95181625856524898,EC50 Standard Error.
Where [9] appears, read: 1000nM,R2:0.99282697672558795,slope:1.31312375653091,EC50 Standard Error.
Where [10] appears, read: 1000nM,R2:0.99748458534068796,slope:1.1297658372901001,EC50 Standard Error.
The mark [11] stands for this setting: 1000nM,R2:0.99104054700331501,slope:1.8352310088782899,EC50 Standard Error.
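For EC50 in this document: competition pulldown with Kinobeads ε in cell lysates, inhibitor preincubated 45 min at 4 °C, bound kinases quantified by LC–MS/MS against DMSO control.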
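For Kd in this document: competition pulldown with Kinobeads ε in cell lysates, inhibitor preincubated 45 min at 4 °C, bound kinases quantified by LC–MS/MS against DMSO control.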

In the case of `O=C1N=C(Nc2ccccc2)S/C1=C\c1ccc2ncccc2c1` [RO4493940-000], the potency estimated from few doses with ILK was 1500 nM. For the same compound, the IC50 in the test on CDK1_CycB1 came to 2.88e-06 M; with CK2alpha1 it was 6.67e-08 M; with CK2alpha2, 5.11e-08 M.
As to `Cl.Cl.NCC(C(=O)Nc1cc(Br)c(-c2ccnc3[nH]ccc23)s1)c1ccccc1.NCC(C(=O)Nc1cc(Br)c(-c2ccnc3[nH]ccc23)s1)c1ccccc1` (centres unmarked) [GSK1269851A], in the test with CLK2 (setting [1]), the potency estimated from few doses was 730 nM.
As to `CCn1c(-c2nonc2N)nc2c(C#CC(C)(C)O)nc(OCCNC)cc21.Cl` [GSK949675A], the EC50 in the test on GSK3A (setting [2]) is 167 nM; in the test on GSK3B (setting [3]), 322 nM; with LATS1 (setting [4]), 238 nM; in the test on PKN1 (setting [5]), 4240 nM; in the test with PRKX (setting [6]), 221 nM. In addition, the Kd with GSK3A (setting [2]) is 104 nM; in the test on GSK3B (setting [3]) it was 171 nM; in the test with LATS1 (setting [4]), 238 nM; with PKN1 (setting [5]), 4230 nM; in the test on PRKX (setting [6]), 221 nM.
Consider `Clc1cc(Cl)cc(Nc2ccnc(Nc3cc(Cl)cc(Cl)c3)n2)c1` [GSK175726A], for which the potency estimated from few doses in the test with CLK2 (compound concentrations: 100 nM and 1000 nM (sheet 'Samples'), CATDS: 1.2027926669680101E-2) was 432 nM.
Consider `COc1ccc(Nc2ncc(C#N)c(Nc3ccccc3C(N)=O)n2)cc1N1CCN(C)CC1.Cl` [GSK1558669A], for which the potency estimated from few doses with DDR2 (CATDS: 6.40385177631159E-3) was 1140 nM; with SIK3 (CATDS: 6.59336570259887E-3) it was 968 nM.
`COc1cc(Nc2ncc3c(C)nc(-c4cc5ccccc5[nH]4)n3n2)cc(OC)c1OC` [GW869516X]: the IC50 in the test with CDK1_CycB1 was found to be 1.97e-06 M; in the test on CK2alpha1, 8.51e-08 M; with CK2alpha2, 3.37e-08 M.
Regarding `CCn1c(-c2nonc2N)nc2c(C#CC(C)(C)O)nc(OCCN)cc21.CCn1c(-c2nonc2N)nc2c(C#CC(C)(C)O)nc(OCCN)cc21.Cl.Cl` [GSK902056A], the EC50 in the test on GSK3A (setting [7]) was 173 nM; with GSK3B (setting [8]) it was 296 nM; with LATS1 (setting [9]), 87.4 nM; in the test with PKN1 (setting [10]), 92.3 nM; in the test on PRKX (setting [11]), 127 nM. For the same compound, the Kd in the test with GSK3A (setting [7]) was 164 nM; in the test with GSK3B (setting [8]) it was 288 nM; with LATS1 (setting [9]) it was 87.4 nM; with PKN1 (setting [10]) it was 92.3 nM; in the test on PRKX (setting [11]), 127 nM.
With `CONC1=NC(=O)/C(=C/c2ccc3ncccc3c2)S1` [RO4613269-000], the results for the concentration for half-maximal inhibition (IC50) in the test with CDK1_CycB1, with CK2alpha1 and in the test with CK2alpha2 were 2.74e-06 M, 1.16e-07 M and 6.53e-08 M, respectively.
Consider `Cn1ncc2c(N)ncnc21` [SKF-18267], for which the potency estimated from few doses was 441 nM in the test on CAMK2D; 1030 nM with CSNK1G3; 1170 nM in the test on DCTPP1; 994 nM in the test on DDR2 (CATDS: 4.5419231694641699E-3); 974 nM in the test with MAPK1; 420 nM with PI4KA. Besides, the potency estimated from few doses with RPS6KA5 is 891 nM; in the test with SIK3 (CATDS: 3.59529212961178E-3), 1790 nM; in the test on STRADA (compound concentrations: 100 nM and 1000 nM (sheet 'Samples'), CATDS: 3.7902262633519698E-3), 1540 nM.
Consider `Cc1cccc(Nc2nc(N[C@H]3CCCC[C@H]3N)ncc2C(N)=O)c1.Cl` [GSK986310C], for which, in the test on STRADA (setting [1]), the potency estimated from few doses was 2120 nM.
